Screening results: PubChem, several laboratories
Rows were chosen to be rich in hits. Some 0.72% of all compounds tested hit in one or more screens of this group.
Phagocytosis inh: blocks phagocytosis by macrophages | J774A.1 macrophage IgG-bead phagocytosis, imaging | inhibition, % at 5 µM | 110,000 tested, 0.07% active | AID 1029;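 active = inhibition above the mean of the plate negative controls plus 5 SD, cut at about 13% in these data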;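 also: phagocytic index as fraction of beads internalized from green versus red external bead signal; plate controls were DMSO negative control for no effect and cytochalasin-D positive control for full effect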
MRP resist rev: MRP-mediated drug resistance reversal. H69AR cells + 2 uM doxorubicin, CellTiter-Glo, 72 h. 85,000 tested, 0.04% active. differential viability (reversal), % at 10 µM;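 active = viability drop by adding the cancer drug above about 55%, with treated viability meeting a 40% cutoff, limit read from the data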;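 also: viability without doxorubicin minus viability with 2 µM doxorubicin for each compound; larger differential means the compound sensitizes cells more to doxorubicin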
MRP1 act: activators of MRP-1; H69AR cells + doxorubicin, viability rescue, CellTiter-Glo; viability increase, % at 10 µM; 140,000 tested, 0.61% active; AID 799;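 active = viability gain under doxorubicin at or above a set limit, the compound median plus 3 SD, cut at about 4.7% in these data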;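 also: MRP-1 overexpressing cells given doxorubicin 25 µM after compound pretreatment; 18-22 h compound pretreatment then 72 h with doxorubicin before readout; 0% = doxorubicin-only wells and 100% = vehicle-treated cells without doxorubicin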
* marks the source's active call; other numbers are inactive results; · = not tested or not shown; [ ] = dose if it differs, or a comment.

SMILES | Phagocytosis inh | MRP resist rev | MRP1 act
COc1cc(OC)c(OC)cc1CN1CCN(Cc2cccn2C)CC1 | · | · | -1
O=C(O)/C=C/c1nc(-c2ccccc2)n2ccccc12 | -6 | · | -2
CCOC(=O)c1ccc(N=C2NC(=O)CS2)cc1 | 0 | 8 | 0
COc1ccc(CNC(=S)NCc2ccc(OC(C)C)cc2)cc1 | -4 | · | 0
CC(C)(C)NC(=O)COC(=O)/C=C/c1ccc(F)cc1 | -6 | · | 1
CC(C)C(=O)N1CCN(c2ccccc2NC(=O)c2cccc(Cl)c2)CC1 | · | 78* | -3
Cc1csc(NC(=O)c2cc3c(C)nn(Cc4ccccc4Cl)c3s2)n1 | -1 | · | 5.0*
Cc1cc(N/N=C/c2ccccc2Cl)nc(NCc2ccccc2)n1 | -9 | · | 7.1*
CCC(C)NS(=O)(=O)c1ccc(S(=O)(=O)N(CCc2ccc(OC)c(OC)c2)Cc2cccs2)cc1 (configuration not stated) | · | · | -2
CC(C)(C)c1ccc(C(=O)NNC(=O)c2ccc(Cl)cc2)cc1 | -6 | · | -3
CCOP(=O)(OCC)C(NC(=O)Nc1ccc(Cl)cc1)C(=O)N(CC)CC (configuration not stated) | -15 | · | 8.9*
O=C(N/N=C/c1ccccn1)c1cc(-c2cccc3ccccc23)n[nH]1 | -3 | · | 0
Oc1c(C(c2cccs2)N2CCN(c3ccccc3)CC2)sc2ncnn12 (configuration not stated) | · | -2 | 14*
Cc1ccc(-n2c(Cn3nc(C(F)F)cc3C(F)F)n[nH]c2=S)cc1 | 0 | · | -2
CC1=NN(C(N)=S)C(=O)C1N=Nc1ccccc1C (configuration not stated) | · | 91* | -2
COc1ccc(Oc2ccc(/C=C/C(=O)c3cccc(OC)c3)cc2[N+](=O)[O-])cc1 | -3 | · | -5
Cc1ccsc1/C=N/NC(=O)CSCc1ccc(Cl)cc1 | 1 | · | 2
CCCCc1ccc(N=N/C(C(=O)Nc2cc(OC)c(NC(C)=O)cc2OC)=C(/C)O)cc1 | -9 | · | -2
CCc1ccc(N(C(=O)CNC(=O)c2cccs2)C(C(=O)NC(C)(C)C)c2cc(OC)c(OC)c(OC)c2)cc1 (configuration not stated) | · | · | -1
N#CCSc1n[nH]c2nc3c(c(=O)n12)C1(CCCC1)Cc1ccccc1-3 | 1 | 16 | 5.0*
O=C(/C=C/c1ccc([N+](=O)[O-])cc1)N1CCN(c2ccccc2F)CC1 | -2 | · | 35*
Cc1ccc(NC(=O)CC2SC(=NCC3CCCO3)NC2=O)cc1Cl (configuration not stated) | · | · | -1
COc1ccc2c(c1)c1nc3ccccc3nc1n2CCCN1C(=O)c2ccccc2C1=O | 0 | · | 0
Cn1ccc(C(=O)Nc2ccc(Br)cc2Br)n1 | 6 | · | 1
O=C(Cc1ccccc1)Nc1cccc(N2C(=O)C=CC2=O)c1 | -2 | · | -2
SMILES | Phagocytosis inh | MRP resist rev | MRP1 act
CCCOc1ccc(/C=C/C(=O)Nc2ccc([N+](=O)[O-])cc2)cc1 | -3 | · | -1
Cc1cc(C)nc(N/N=C/c2cccc3ccccc23)n1 | · | · | 5.7*
Cc1cccc(-c2nnc(SCC(=O)Nc3nc4c(s3)CCCC4)n2C)c1 | · | -6 | -4
Cn1cc(C(=O)NCc2cccs2)c(=O)c2cc(S(=O)(=O)N3CCCC3)ccc21 | 0 | · | 0
N#CCC(CNc1ncc(C(F)(F)F)cc1Cl)OC(=O)c1cccc([N+](=O)[O-])c1 (configuration not stated) | 0 | · | -1
COc1cc(/C=C2\SC(=S)N(CC(=O)Nc3cccnc3)C2=O)cc(OC)c1OC | -6 | · | 0
C=C(C)CC1(NC(C)c2ccccc2)CCCCC1 (configuration not stated) | -4 | · | -2
CS(=O)(=O)NN1C(=O)c2ccccc2NC1c1c[nH]c2ccccc12 (configuration not stated) | -4 | · | 1
COc1ccc2c(C)cc(SCC(=O)Nc3ccc(Cl)cn3)nc2c1 | 3 | · | -3
O=C(Nc1ccc(OC(F)(F)F)cc1)c1n[nH]c(Cn2cncn2)n1 | · | · | 4.9*
N=C(N)SCc1nc2ccccn2c1Br | -12 | · | 7.9*
COc1ccc(C2SCC(=O)N2CC23CC4CC(CC(C4)C2)C3)cc1 (configuration not stated) | -2 | 25 | -1
Cc1cccn2c(=O)c(C=NCc3ccco3)c(Nc3ccc(Cl)cc3)nc12 | · | -2 | ·
COc1cccc(CNC(=O)CCNC(=O)Cn2ccc3ccccc3c2=O)c1 | · | · | -1
CNc1sc(C(=O)c2cccs2)c(N)c1-c1nc2ccccc2s1 | 0 | -14 | 9.0*
CCOc1ccccc1N(CC(=O)OC)S(=O)(=O)c1ccccc1 | -1 | 2 | -1
CC1Cc2ccccc2N1C(=O)CSc1nnc(Cc2ccccc2)n1CCc1ccccc1 (configuration not stated) | -2 | · | -3
O=C(CSc1ncnc2c1cnn2CCO)Nc1cccc(C(F)(F)F)c1 | -2 | · | 3
COCCOC(=O)C1=C(C)N=C2SCCC(=O)N2C1c1ccc(C(=O)OC)cc1 (configuration not stated) | -2 | 9 | -2
CCOc1ccccc1C(=O)N(Cc1ccccc1)Cc1cc2cc3c(cc2[nH]c1=O)OCCO3 | · | -3 | ·
COC(=O)c1c(O)cc(C(C)(C)C)n(-c2ccc(F)cc2)c1=O | -3 | · | -2
CNC(=S)N1N=C(c2ccc(Br)cc2)CC1c1ccc(Br)cc1 (configuration not stated) | 0 | · | -1
O=C(NCCc1ccccc1)C(=O)Nc1nccs1 | -11 | · | -2
CCOc1ccc2nc(SCC(=O)NC3CCCc4ccccc43)sc2c1 (configuration not stated) | 70*[artifact] | · | -2
O=C(NCCc1ccc(Cl)cc1)c1nnc(Cc2ccc(Cl)cc2)o1 | · | 0 | 1
SMILES | Phagocytosis inh | MRP resist rev | MRP1 act
CCCCc1ccc(/C=C2\C(=O)ON=C2c2ccccc2)s1 | 39*[artifact] | · | -2
Cc1nc(N2CCN(Cc3ccccc3)CC2)nc2c1C(=O)CC(c1ccco1)C2 (configuration not stated) | -2 | 8 | 5.6*
CC(/C=N/NC(=O)c1nn(C)c(C)c1Br)=C\c1ccccc1 | 1 | · | 7.7*
C=CCNc1oc(-c2ccc(OCC)cc2)nc1C#N | -1 | 20 | -2
COc1ccc(/C=N/NC(=O)c2ccc(C)cc2)cc1CN1CCN(c2ccc(F)cc2)CC1 | -5 | · | -4
COc1ccc(OC)c2[nH]c(=O)c(CCNC(=O)c3ccc(Br)o3)cc12 | -1 | -4 | 4.7*
Cc1ccc(NC(=O)NC(=O)CN2C(=O)NC3(CCCCCCC3)C2=O)c(C)c1 | · | -10 | -1
C=CCc1c(C)nc(-c2ccccc2)nc1N/N=C(\C)c1ccccc1 | -12 | · | 5.5*
O=C(COC(=O)COc1ccc(Cl)cc1Cl)Nc1cccnc1Cl | -3 | · | -2
CCNc1nc(NCC)n2c(SCC(=O)Nc3ccc(C(F)(F)F)cc3[N+](=O)[O-])nnc2n1 | -5 | · | 0
O=C(NNC(=S)Nc1cccc(C(F)(F)F)c1)c1cccc(Cl)c1 | -5 | · | -4
CC(O)(CS(=O)(=O)Cc1ccccc1)C(=O)Nc1ccc(C(F)(F)F)cc1 (configuration not stated) | -1 | · | 7.9*
Cc1cc(NC(=O)CN2C(=O)S/C(=C\c3ccccc3)C2=O)no1 | · | · | 5.1*
O=C(CN1C(=O)S/C(=C\c2ccc(Cl)cc2)C1=O)NNC(=O)c1ccccc1O | · | · | 7.7*
